Compound activity (PubChem)
Shiga toxin inh = blocks Shiga toxin action in Vero cells; Vero cells, Shiga toxin protein synthesis inhibition reporter; inhibition, % at 38.7 µM; hit rate 9.2% among 290,000; AID 2315; in the data active = inhibition mostly above about 28%, no sharp cut-off; inactive = mostly below about 43%
NS1 function inh = inhibitors of influenza NS1 protein function; Potency, µM (highest dose often 46.1 µM); hit rate 0.4% among 270,000; calls by dose curve; also: actives are rising curves; nearly all actives have a fitted effect of over 50% in size
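S. cerevisiae expressing influenza A NS1, grown in glucose, washed, then diluted 1:100 into pH 6.0 -URA galactose medium with 23 nl compound. Growth recovery read as OD600; NS1-free strain serves as control.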
Pf growth 48h = P. falciparum growth inhibition at 48 hours (one generation) | P. falciparum luciferase growth in erythrocytes, 48 h | Potency, µM (highest dose often 28.7 µM), most hits filed as inhibitors | hit rate 5.9% among 310,000 | AID 504832
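Compounds are pin-transferred into medium, infected erythrocytes (2% hematocrit, 0.1% parasitemia final) are added, and plates sit one parasite generation at 37 C in 5% CO2. Detection reagent is then added and luminescence measured.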
CHX counter = counter-screen hit for Shiga toxin inhibitors, cycloheximide; cell reporter, cycloheximide protein synthesis inhibition counterscreen; max response, %; hit rate 12% among 300,000; in the data active = max response mostly above about 13%, no sharp cut-off; inactive = mostly below about 14%; also: read at 38.3 µM for the half of the compounds with a filed dose
FBPA Giardia inh = inhibitors of Giardia lamblia fructose-1,6-bisphosphate aldolase | purified Giardia FBPA | A8B2U2 | Potency, µM (doses to about 59.6 µM), usual class: inhibitors | hit rate 0.71% among 290,000; also: nearly all actives have a fitted effect of over 55% in size
Target sequence (A8B2U2 whole entry, looked up): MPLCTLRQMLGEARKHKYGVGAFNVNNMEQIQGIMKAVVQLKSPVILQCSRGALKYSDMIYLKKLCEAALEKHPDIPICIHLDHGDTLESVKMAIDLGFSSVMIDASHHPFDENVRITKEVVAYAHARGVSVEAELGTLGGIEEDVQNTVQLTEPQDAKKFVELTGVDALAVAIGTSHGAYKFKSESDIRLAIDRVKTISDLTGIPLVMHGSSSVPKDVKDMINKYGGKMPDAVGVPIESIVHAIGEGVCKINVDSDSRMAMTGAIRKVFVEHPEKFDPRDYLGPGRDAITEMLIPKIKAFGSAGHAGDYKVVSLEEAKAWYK
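Giardia FBPA (40 nM reagent) was preincubated 10 min at RT with compound (up to 57.5 uM final), then substrate plus GAPDH/TPI/NAD/arsenate coupling system with diaphorase/resazurin was added; resorufin fluorescence (525/598 nm) was read after 20 min.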
Pf growth 96h = P. falciparum growth inhibition at 96 hours; P. falciparum luciferase reporter growth, 96 h; Potency, µM (top dose mostly 28.7 µM), hits mostly inhibitors; hit rate 6.9% among 320,000
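P. falciparum expressing integrated firefly luciferase grown in erythrocytes (2% hematocrit, 0.05% parasitemia final) with compounds for 96 hours at 37 C, 5% CO2. Growth inhibition read as loss of luminescence after adding luciferase detection reagent.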
A number is an active result. A selection: hits, their analogues and other compounds. The true share with any hit is near 21%. Unless noted, calls follow the shape of the dose curve; as a rule, active = well fitted curve in the direction sought with a large enough effect; inconclusive = small, poorly fitted or top-dose-only effect, or another doubt; inactive = no such curve, though single readings can be large; an effect the other way counts as inactive or inconclusive.

How did COc1cccc(COC(=O)C2CCN(S(=O)(=O)c3ccc(C)cc3C)CC2)c1OC do in these assays?
Pf growth 48h: inactive; Pf growth 96h: inconclusive

How did Cc1cccc(Cc2nnc(CCC(=O)N(C)C3CCOC3)o2)c1 (stereo not given) do in these assays?
Shiga toxin inh: 71; NS1 function inh: inactive; Pf growth 48h: inactive; CHX counter: 27; FBPA Giardia inh: inactive; Pf growth 96h: inconclusive

Results for Cn1cccc1CC(=O)N/N=C/C=C/c1ccccc1 ?
Shiga toxin inh: 82; NS1 function inh: inactive; Pf growth 48h: inactive; CHX counter: 25; FBPA Giardia inh: inactive; Pf growth 96h: inactive

What do the screens show for `CC(C)C(=O)Nc1ccc(NC(=S)NC(=O)c2ccccc2F)cc1`?
Shiga toxin inh: inactive; NS1 function inh: inactive; Pf growth 48h: inactive; CHX counter: 15; FBPA Giardia inh: inactive; Pf growth 96h: inconclusive

How did Cn1ncc([N+](=O)[O-])c1C(=O)Nc1ccc(-c2nc3ccccc3[nH]2)cc1 do in these assays?
Shiga toxin inh: 48; NS1 function inh: inactive; Pf growth 48h: inconclusive; CHX counter: 42; FBPA Giardia inh: inactive; Pf growth 96h: inconclusive

Results for CC(C)c1cc(C(=O)N2CCCC(CCC(=O)NCc3ccccc3F)C2)n(C)n1 (stereo not given) ?
Shiga toxin inh: inactive; NS1 function inh: inactive; Pf growth 48h: inactive; CHX counter: inactive; FBPA Giardia inh: inactive; Pf growth 96h: inactive

Results for O=C(Nc1cc2c(oc1=O)CCCC2=O)c1cccc(Cl)c1 ?
Shiga toxin inh: 61.3; NS1 function inh: inactive; Pf growth 48h: inactive; CHX counter: inactive; FBPA Giardia inh: inactive; Pf growth 96h: inactive

Results for Cc1ccc(-c2nnn(CCC(=O)NC(C)(C)C)n2)cc1 ?
Shiga toxin inh: 52; NS1 function inh: inactive; Pf growth 48h: inactive; CHX counter: 32; FBPA Giardia inh: inactive; Pf growth 96h: inactive

Results for Cc1cc(-c2nc3ncccc3o2)ccc1N ?
Shiga toxin inh: 84.6; NS1 function inh: inactive; Pf growth 48h: inactive; CHX counter: 44.5; FBPA Giardia inh: inactive; Pf growth 96h: inconclusive

How did COc1ccc2oc(C)c(C(=O)c3ccc(C)cc3)c2c1 do in these assays?
Shiga toxin inh: 36.1; NS1 function inh: inactive; Pf growth 48h: inactive; CHX counter: 21.9; FBPA Giardia inh: inactive; Pf growth 96h: inactive

How did COC(=O)C1=C(C)NC(C)=C(C(=O)OCCN(C)Cc2ccccc2)C1c1cccc([N+](=O)[O-])c1 (stereo not given) do in these assays?
Shiga toxin inh: inactive; NS1 function inh: inactive; Pf growth 48h: 1.7µM; CHX counter: inactive; FBPA Giardia inh: inactive; Pf growth 96h: 2.1µM

What do the screens show for `COC(=O)C1=C(C)NC(C)=C(C(=O)OC)C1c1cc2cc(C)ccc2[nH]c1=O`?
Shiga toxin inh: inactive; NS1 function inh: inactive; Pf growth 48h: inactive; CHX counter: inactive; FBPA Giardia inh: inactive; Pf growth 96h: inactive

What do the screens show for `COc1ccccc1-c1nccc(-n2ccnc2)n1`?
FBPA Giardia inh: inactive

How did COc1cccc(C2C(C(=O)Nc3ccc(C)cc3C)=C(C)Nc3ncnn32)c1OC (stereo not given) do in these assays?
Shiga toxin inh: inactive; NS1 function inh: inactive; Pf growth 48h: 12µM; CHX counter: inactive; FBPA Giardia inh: inactive; Pf growth 96h: inactive

Results for O=[N+]([O-])c1cc(S(=O)(=O)Nc2cccc(Cl)c2)ccc1N/N=C/c1ccc(N2CCOCC2)cc1 ?
Shiga toxin inh: inactive; NS1 function inh: inactive; Pf growth 48h: 1.85µM; CHX counter: inactive; FBPA Giardia inh: inactive; Pf growth 96h: inconclusive

How did COc1ccccc1NCC(=O)n1nc(C)cc1C do in these assays?
Shiga toxin inh: inactive; NS1 function inh: inactive; Pf growth 48h: inactive; CHX counter: inactive; FBPA Giardia inh: inactive; Pf growth 96h: inactive

How did COc1cc(/C=C(\C#N)c2nc3ccc(C)cc3[nH]2)cc([N+](=O)[O-])c1O do in these assays?
Shiga toxin inh: 56; NS1 function inh: inactive; Pf growth 48h: inconclusive; CHX counter: 30; FBPA Giardia inh: inactive; Pf growth 96h: inconclusive

Results for CCN(C(=O)COC(=O)CCS(=O)(=O)c1ccc(C)cc1)C1CCS(=O)(=O)C1 (stereo not given) ?
Shiga toxin inh: inactive; NS1 function inh: inactive; Pf growth 48h: inactive; CHX counter: inactive; Pf growth 96h: inactive

Results for O=C(CCn1cccc1)NC1CCCc2ccccc21 (stereo not given) ?
Shiga toxin inh: inactive; NS1 function inh: inconclusive; Pf growth 48h: inactive; CHX counter: inactive; FBPA Giardia inh: inactive; Pf growth 96h: 6.6µM

Results for CN1CCC(=NNC(=O)C(=O)Nc2cccc(Br)c2)CC1 ?
Shiga toxin inh: inactive; Pf growth 48h: inactive; CHX counter: inactive; FBPA Giardia inh: inactive; Pf growth 96h: inactive

How did O=C(/C=C/c1ccco1)Nc1cccnc1Cl do in these assays?
Shiga toxin inh: 157.1; NS1 function inh: inactive; Pf growth 48h: inactive; CHX counter: 45.5; FBPA Giardia inh: inactive; Pf growth 96h: inactive

Results for CCNc1ncc2nc(-c3cn(C)c4ccccc34)c(=O)n(CCC#N)c2n1 ?
FBPA Giardia inh: inactive

Results for Cc1nc(Cl)c(C#N)cc1-c1ccccc1 ?
Shiga toxin inh: inactive; NS1 function inh: inactive; Pf growth 48h: inactive; CHX counter: inactive; FBPA Giardia inh: inactive; Pf growth 96h: inactive

Results for Cc1ccc(NS(=O)(=O)c2ccc3[nH]c4c(c3c2)CCCCCC4)cc1C ?
Shiga toxin inh: inactive; CHX counter: inactive

Results for Cc1cccc(NC(=S)NCCc2ccc3c(c2)OCCO3)c1C ?
Shiga toxin inh: inactive; Pf growth 48h: inactive; CHX counter: inactive; FBPA Giardia inh: inactive; Pf growth 96h: inconclusive

How did O=C(CN1CCOCC1)N/N=C/C=C/c1ccccc1 do in these assays?
Shiga toxin inh: inactive; Pf growth 48h: inactive; CHX counter: 25; FBPA Giardia inh: inactive; Pf growth 96h: inactive

What do the screens show for `O=C(NCCCCNC(=O)c1cccnc1Cl)c1cccnc1Cl`?
Shiga toxin inh: inactive; NS1 function inh: inactive; Pf growth 48h: inconclusive; CHX counter: inactive; Pf growth 96h: inconclusive

How did CC(=O)CC(c1ccccc1)c1c(O)c2cc(O)ccc2oc1=O (stereo not given) do in these assays?
Shiga toxin inh: inactive; CHX counter: inactive; FBPA Giardia inh: inactive

Results for CCOC(=O)CC(=O)CSc1nc2ccc(C)cc2cc1C#N ?
Shiga toxin inh: 107; NS1 function inh: inactive; Pf growth 48h: inactive; CHX counter: 37; FBPA Giardia inh: inactive; Pf growth 96h: inactive

How did COc1ccc(N2CCN(c3ncccc3C#N)CC2)cc1 do in these assays?
Shiga toxin inh: inactive; NS1 function inh: inactive; Pf growth 48h: inactive; CHX counter: 11; FBPA Giardia inh: inactive; Pf growth 96h: inactive

Results for O=C(NC(=S)N1CCCCC1c1cccnc1)c1ccc(Br)cc1 (stereo not given) ?
Shiga toxin inh: inactive; NS1 function inh: inactive; Pf growth 48h: inactive; CHX counter: inactive; FBPA Giardia inh: inactive; Pf growth 96h: inactive

What do the screens show for `Cc1cccc(Nc2n[nH]c(C)c2[N+](=O)[O-])c1`?
Shiga toxin inh: 107.0; NS1 function inh: inactive; Pf growth 48h: inactive; CHX counter: 63.1; FBPA Giardia inh: inactive; Pf growth 96h: inactive

How did O=C(CCNC(=O)C1CCN(S(=O)(=O)c2ccccc2)CC1)NCc1ccccc1Cl do in these assays?
Shiga toxin inh: inactive; NS1 function inh: inactive; Pf growth 48h: inactive; CHX counter: inactive; Pf growth 96h: inconclusive
